We go through two sequences from PMC7862700, “An all-to-all approach to the identification of sequence-specific readers for epigenetic DNA modifications on cytosine”.

Holding throughout (assay): DAPPL (digital affinity profiling via proximity ligation, sequencing); 10 mM Tris-HCl pH 7.5, 50 mM NaCl, 1 mM DTT, 4% glycerol, room temperature, 30 min; GST-TFs on glutathione beads, 16-mer random dsDNA library, 0.1% formaldehyde crosslink after washing; high values mean tight binding
Conditions in all cases: protein: recombinant; tags: N-terminal GST; dsDNA, one strand shown

One assay deals with T1, GABPA (Homo sapiens, UniProt Q06546 1-454).
T1 sequence: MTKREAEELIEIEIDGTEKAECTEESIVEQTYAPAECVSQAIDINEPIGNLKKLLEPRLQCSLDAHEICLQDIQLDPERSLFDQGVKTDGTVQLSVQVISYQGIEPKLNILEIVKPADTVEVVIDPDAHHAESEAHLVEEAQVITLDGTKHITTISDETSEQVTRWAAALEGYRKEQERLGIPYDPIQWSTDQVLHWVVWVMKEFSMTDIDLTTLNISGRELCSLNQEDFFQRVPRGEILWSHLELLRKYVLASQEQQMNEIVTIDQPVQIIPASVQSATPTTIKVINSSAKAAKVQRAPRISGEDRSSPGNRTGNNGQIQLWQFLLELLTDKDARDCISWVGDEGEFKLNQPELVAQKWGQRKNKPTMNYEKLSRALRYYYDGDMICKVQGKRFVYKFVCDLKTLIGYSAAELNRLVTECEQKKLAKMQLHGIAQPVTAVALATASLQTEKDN
An outline of the steps: (§1)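 Sequencing on an Illumina NextSeq500 followed washing, crosslinking with 0.1% formaldehyde, proximity ligation (BsaI/T4 ligase, 1 h, 37 °C) and PCR amplification of pools that had been incubated for 30 min at room temperature with 200 nmole of a random double-stranded 16-mer DNA library in Tris/NaCl/DTT/glycerol buffer. Each pool held DNA-barcoded human transcription factors, expressed in yeast as GST fusions and captured on glutathione beads, plus a tag-only sample. Binding signal is a hexamer's read frequency for a factor divided by its frequency in the tag-only sample.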

The target in the next assay is T2, EHF (Homo sapiens, UniProt Q9NZC4 1-300).
T2 sequence: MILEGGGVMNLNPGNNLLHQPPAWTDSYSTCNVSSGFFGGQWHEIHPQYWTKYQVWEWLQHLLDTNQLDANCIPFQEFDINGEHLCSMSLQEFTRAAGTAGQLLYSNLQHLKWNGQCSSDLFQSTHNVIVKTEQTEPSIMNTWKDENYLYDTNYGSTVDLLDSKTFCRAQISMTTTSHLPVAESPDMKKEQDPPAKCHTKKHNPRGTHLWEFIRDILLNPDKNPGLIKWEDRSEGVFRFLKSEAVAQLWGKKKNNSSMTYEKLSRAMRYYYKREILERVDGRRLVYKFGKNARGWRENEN
In outline: as §1

A further assay deals with T3, ELK3 (Homo sapiens, UniProt P41970 1-407).
T3 sequence: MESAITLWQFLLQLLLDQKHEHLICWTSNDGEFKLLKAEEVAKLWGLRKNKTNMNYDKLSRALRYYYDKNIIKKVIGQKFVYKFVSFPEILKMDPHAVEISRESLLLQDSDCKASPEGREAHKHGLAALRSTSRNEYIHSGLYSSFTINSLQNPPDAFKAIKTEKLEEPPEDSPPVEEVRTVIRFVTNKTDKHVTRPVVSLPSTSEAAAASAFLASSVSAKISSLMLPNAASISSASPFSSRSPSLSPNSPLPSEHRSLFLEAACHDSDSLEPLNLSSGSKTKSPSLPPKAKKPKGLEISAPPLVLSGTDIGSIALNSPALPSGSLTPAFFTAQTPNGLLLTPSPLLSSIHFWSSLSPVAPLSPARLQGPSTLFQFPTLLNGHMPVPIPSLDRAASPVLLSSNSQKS
In outline:
as §1

The target in the next assay is ETV5 (Homo sapiens, UniProt P41161 1-510). An outline of the steps:
as §1

The next assay has as its target T4, ELF3 (Homo sapiens, UniProt P78545 1-371).
T4 sequence: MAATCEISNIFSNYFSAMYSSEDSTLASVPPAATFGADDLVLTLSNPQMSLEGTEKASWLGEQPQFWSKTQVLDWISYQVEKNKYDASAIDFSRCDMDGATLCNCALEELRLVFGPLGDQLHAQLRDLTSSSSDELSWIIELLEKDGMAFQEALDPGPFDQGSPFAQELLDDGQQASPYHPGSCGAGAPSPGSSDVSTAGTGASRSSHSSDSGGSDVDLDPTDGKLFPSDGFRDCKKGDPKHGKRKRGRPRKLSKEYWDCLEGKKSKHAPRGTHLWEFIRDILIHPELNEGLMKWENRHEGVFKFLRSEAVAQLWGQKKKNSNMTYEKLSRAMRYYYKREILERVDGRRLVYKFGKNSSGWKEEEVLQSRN
An outline of the steps: as §1

A further assay has as its target ETV1 (Homo sapiens, UniProt P50549 1-477). In outline: as §1
In another assay the target is T5, ERF (Homo sapiens, UniProt P50548 1-548).
T5 sequence: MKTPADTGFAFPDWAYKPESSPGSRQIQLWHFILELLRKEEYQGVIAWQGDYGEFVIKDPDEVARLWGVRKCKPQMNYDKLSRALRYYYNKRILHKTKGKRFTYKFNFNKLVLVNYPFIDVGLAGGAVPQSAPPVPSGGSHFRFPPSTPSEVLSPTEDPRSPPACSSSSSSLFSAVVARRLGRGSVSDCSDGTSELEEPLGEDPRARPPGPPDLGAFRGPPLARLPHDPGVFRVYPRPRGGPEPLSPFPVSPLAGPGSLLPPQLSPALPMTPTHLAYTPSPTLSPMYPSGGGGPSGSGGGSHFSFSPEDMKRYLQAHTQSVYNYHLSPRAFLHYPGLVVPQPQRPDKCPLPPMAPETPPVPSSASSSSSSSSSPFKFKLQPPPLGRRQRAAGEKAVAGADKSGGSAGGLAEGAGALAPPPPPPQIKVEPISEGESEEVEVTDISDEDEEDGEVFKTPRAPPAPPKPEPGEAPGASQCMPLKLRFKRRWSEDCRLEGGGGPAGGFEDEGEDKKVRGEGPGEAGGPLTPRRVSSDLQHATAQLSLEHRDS
In outline:
as §1

The next assay has as its target T6, ETS2 (Homo sapiens, UniProt P15036 1-469).
T6 sequence: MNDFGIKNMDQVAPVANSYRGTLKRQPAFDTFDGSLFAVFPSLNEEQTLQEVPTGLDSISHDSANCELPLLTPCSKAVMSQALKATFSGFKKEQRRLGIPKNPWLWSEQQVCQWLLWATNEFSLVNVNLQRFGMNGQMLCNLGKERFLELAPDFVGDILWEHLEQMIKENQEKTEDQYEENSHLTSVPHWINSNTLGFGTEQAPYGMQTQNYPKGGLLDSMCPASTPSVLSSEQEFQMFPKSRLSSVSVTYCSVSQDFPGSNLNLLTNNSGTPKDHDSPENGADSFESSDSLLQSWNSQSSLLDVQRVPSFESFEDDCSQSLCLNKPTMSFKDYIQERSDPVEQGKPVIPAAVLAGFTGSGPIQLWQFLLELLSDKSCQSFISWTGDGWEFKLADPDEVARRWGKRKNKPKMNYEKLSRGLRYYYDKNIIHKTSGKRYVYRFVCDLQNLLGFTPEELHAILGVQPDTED
In outline:
as §1

Another assay addresses T7, ETV3 (Homo sapiens, UniProt P41162-2 1-143).
T7 sequence: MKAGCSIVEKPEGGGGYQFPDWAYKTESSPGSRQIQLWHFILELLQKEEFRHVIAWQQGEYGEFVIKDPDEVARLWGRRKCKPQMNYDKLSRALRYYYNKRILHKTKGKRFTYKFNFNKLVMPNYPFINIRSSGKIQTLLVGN
In outline:
as §1

A further assay has as its target ETV6 (Homo sapiens, UniProt P41212 1-452). An outline of the steps: as §1
In the next assay the target is ELF1 (Homo sapiens, UniProt P32519 1-619). In outline:
as §1

A further assay deals with T8, ETV3L (Homo sapiens, UniProt Q6ZN32 1-361).
T8 sequence: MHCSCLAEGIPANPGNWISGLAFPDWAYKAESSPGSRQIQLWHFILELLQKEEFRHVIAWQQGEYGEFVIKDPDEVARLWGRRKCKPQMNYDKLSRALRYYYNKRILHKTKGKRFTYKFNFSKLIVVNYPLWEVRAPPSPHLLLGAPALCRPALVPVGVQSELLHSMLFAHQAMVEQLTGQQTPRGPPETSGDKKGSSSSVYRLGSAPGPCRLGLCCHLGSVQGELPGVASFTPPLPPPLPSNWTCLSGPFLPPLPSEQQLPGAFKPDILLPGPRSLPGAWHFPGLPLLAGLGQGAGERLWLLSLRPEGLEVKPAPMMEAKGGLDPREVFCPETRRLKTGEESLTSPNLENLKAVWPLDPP
In outline:
as §1

In the next assay the target is T9, ETV7 (Homo sapiens, UniProt Q9Y603 1-341).
T9 sequence: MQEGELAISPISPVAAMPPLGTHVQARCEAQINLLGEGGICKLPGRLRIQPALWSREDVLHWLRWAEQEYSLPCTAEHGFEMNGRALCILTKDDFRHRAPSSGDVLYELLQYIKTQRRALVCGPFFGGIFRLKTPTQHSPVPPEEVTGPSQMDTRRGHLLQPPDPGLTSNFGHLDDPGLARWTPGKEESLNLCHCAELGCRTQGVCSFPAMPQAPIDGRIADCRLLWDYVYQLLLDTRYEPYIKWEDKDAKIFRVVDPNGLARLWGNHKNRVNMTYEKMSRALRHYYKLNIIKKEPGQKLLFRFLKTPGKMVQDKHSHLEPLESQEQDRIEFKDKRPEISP
In outline:
as §1

Chain of ETV5 (P41161 whole entry): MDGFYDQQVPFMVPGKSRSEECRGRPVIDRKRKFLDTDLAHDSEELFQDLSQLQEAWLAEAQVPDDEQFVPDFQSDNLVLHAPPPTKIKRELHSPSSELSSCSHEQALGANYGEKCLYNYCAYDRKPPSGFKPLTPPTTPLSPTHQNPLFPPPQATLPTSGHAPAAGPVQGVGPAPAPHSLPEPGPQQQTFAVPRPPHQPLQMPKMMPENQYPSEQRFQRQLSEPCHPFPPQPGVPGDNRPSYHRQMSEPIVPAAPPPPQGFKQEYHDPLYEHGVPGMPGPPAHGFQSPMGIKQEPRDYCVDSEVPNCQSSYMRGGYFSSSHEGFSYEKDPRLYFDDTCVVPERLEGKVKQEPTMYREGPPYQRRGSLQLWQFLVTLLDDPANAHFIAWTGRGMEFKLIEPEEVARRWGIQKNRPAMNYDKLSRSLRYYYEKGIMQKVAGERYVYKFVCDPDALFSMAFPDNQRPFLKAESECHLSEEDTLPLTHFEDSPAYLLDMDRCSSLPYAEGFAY
Chain of ETV1 (P50549 whole entry): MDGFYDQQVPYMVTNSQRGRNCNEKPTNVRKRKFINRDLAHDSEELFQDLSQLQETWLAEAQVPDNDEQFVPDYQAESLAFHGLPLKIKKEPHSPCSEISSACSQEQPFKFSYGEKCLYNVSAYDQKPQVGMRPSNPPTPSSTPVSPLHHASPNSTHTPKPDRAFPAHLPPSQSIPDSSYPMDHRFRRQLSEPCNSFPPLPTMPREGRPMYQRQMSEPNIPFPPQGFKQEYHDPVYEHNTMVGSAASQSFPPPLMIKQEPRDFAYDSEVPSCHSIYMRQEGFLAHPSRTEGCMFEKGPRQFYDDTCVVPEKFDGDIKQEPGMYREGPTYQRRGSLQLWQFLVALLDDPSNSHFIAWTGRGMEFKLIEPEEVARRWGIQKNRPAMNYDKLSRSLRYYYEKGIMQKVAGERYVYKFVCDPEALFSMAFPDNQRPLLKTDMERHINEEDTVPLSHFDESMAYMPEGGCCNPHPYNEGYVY
Chain of ETV6 (P41212 whole entry): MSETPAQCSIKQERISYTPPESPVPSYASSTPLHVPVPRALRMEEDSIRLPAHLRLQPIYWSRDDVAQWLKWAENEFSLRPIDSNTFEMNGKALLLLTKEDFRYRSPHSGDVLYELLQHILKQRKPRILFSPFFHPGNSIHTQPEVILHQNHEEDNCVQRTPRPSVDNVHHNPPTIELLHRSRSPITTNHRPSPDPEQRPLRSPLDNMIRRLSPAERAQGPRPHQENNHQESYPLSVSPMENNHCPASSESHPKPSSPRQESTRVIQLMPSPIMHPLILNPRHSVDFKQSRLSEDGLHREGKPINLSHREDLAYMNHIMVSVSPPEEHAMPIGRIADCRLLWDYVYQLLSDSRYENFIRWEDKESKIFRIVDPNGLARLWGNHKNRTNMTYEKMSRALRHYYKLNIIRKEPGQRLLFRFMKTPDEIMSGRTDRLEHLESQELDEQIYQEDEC
Chain of ELF1 (P32519 whole entry): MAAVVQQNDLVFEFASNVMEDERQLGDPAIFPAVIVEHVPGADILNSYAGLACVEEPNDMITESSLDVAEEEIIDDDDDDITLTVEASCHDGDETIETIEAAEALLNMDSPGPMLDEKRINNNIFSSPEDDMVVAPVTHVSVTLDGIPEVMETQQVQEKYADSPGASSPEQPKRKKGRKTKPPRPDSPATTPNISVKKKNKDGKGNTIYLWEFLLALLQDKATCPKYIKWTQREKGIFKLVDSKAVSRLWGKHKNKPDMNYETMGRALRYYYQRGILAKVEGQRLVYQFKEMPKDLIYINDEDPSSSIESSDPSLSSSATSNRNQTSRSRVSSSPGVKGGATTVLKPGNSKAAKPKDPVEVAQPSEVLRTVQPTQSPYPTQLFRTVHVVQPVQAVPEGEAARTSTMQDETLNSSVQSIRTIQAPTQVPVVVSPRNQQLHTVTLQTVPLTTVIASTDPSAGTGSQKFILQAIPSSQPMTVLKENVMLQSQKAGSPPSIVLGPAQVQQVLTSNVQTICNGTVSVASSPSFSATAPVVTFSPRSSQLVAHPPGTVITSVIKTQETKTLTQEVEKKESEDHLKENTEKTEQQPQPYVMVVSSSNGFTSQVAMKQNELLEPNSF

As for AGTAAA, the binding signal with GABPA was 1.02 fold enrichment (6-mer frequency, TF over GST control); with EHF it was 1.03 fold enrichment (6-mer frequency, TF over GST control); in the assay with ELK3, 1.06 fold enrichment (6-mer frequency, TF over GST control); in the assay with ETV5, 1.05 fold enrichment (6-mer frequency, TF over GST control); with ELF3, 1.08 fold enrichment (6-mer frequency, TF over GST control); with ETV1, 1.04 fold enrichment (6-mer frequency, TF over GST control). Also, the binding signal in the assay with ERF is 1.01 fold enrichment (6-mer frequency, TF over GST control); in the assay with ETS2, 1.02 fold enrichment (6-mer frequency, TF over GST control); with ETV3, 1.03 fold enrichment (6-mer frequency, TF over GST control); with ETV6 it was 1.11 fold enrichment (6-mer frequency, TF over GST control).

GCTAGA: the binding signal with GABPA is 1.03 fold enrichment (6-mer frequency, TF over GST control); in the assay with ELF1 it was 1.01 fold enrichment (6-mer frequency, TF over GST control); with ETV5, 1.02 fold enrichment (6-mer frequency, TF over GST control); with ERF, 1.07 fold enrichment (6-mer frequency, TF over GST control); with ETV3L, 1.04 fold enrichment (6-mer frequency, TF over GST control); with ETV7 it was 1 fold enrichment (6-mer frequency, TF over GST control).
